Source: the supplement of paper PMC10941209
A number with no mark means an inactive call.

Tested on: Toxoplasma gondii RH 2F1 tachyzoites (intracellular in HFF)
Assay: parasite survival relative to DMSO control; higher = less antiparasitic activity, active = 20 or less
Conditions: 1 µM; 72 h
In short: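 Compound at 1 μM was applied for 72 h at 37°C in 5% CO2 to HFF cells in 96-well plates (5 × 10^3 cells/well) that had been infected for 3 h in D2 medium with 5 × 10^3 Toxoplasma gondii RH-2F1 tachyzoites carrying β-galactosidase. The readout was absorbance at 570 nm, 30 min after CPRG addition. Survival is reported as a percentage of the signal from infected wells given DMSO, based on at least 2 biological replicates.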

Structure (SMILES)	parasite survival
Nc1cc(N)c2nc(-c3ccccc3)c(Nc3ccc(F)cc3)nc2c1	7.94% (active)
Cc1[nH]c2ccccc2c1CCNCc1ccc(/C=C/C(=O)NO)cc1	4.12% (active)
C[C@H](NC(CC(=O)c1ccccc1C(F)(F)F)C(=O)O)c1ccccc1 (some centres undefined)	63%
Nc1nc(F)nc2c1ncn2[C@H]1O[C@@H](CO)[C@H](O)[C@@H]1O	30%
O=c1cc(Nc2ccc3ccccc3c2)[nH]c(=O)[nH]1	53.3%
COc1cc(NC(=O)CN2C(=O)NC(c3ccccc3)(c3ccccc3)C2=O)cc(OC)c1	49.2%
CC[C@H]1OC(=O)[C@H](C)[C@@H](O[C@H]2C[C@@](C)(OC)[C@@H](O)[C@H](C)O2)[C@H](C)[C@@H](O[C@@H]2O[C@H](C)C[C@H](N(C)C)[C@H]2O)[C@](C)(O)C[C@@H](C)C(=O)[C@H](C)[C@@H](O)[C@]1(C)O	13.9% (active)
NC(=S)N/N=C/c1ncccc1N	37.3%
O=C1NC(=S)N/C1=C\c1cc(Br)cc(Br)c1O	71.6%
O=C(Nc1ncc(Cc2cccc3ccccc23)s1)C1CCCCC1	25.3%
CCOC(=O)N1CCN(c2ccc(Cl)cc2)CC1	54.3%
O=C(c1ccccc1)N1CCN(c2ccccc2NC(=O)C(Cl)(Cl)Cl)CC1	63.4%
N[C@H]1CCC[C@H]1C(=O)O	78.4%
NCC(=O)Nc1ccc(-n2nc(C(F)(F)F)cc2-c2ccc3c(ccc4ccccc43)c2)cc1	13.7% (active)
COc1ccc(-n2cnc3cc(NCc4ccco4)ccc32)cc1	35%
COc1ccc2nc(-c3ccccc3)cc(O)c2c1	6.87% (active)
O=C(CSc1nnc(Br)n1-c1ccc(C2CC2)c2ccccc12)Nc1ccc(C(=O)O)cc1Cl	61%
CC(C)/N=c1\cc2n(-c3ccc(Cl)cc3)c3ccccc3nc-2cc1Nc1ccc(Cl)cc1	4.63% (active)
CC(C)Nc1ncnc2c1cnn2-c1ccc(Cl)cc1	58.2%
O=C(Nc1ccccc1)N(Cc1cc(Br)ccc1O)c1ccc(F)cc1	21.3%

Structure (SMILES)	parasite survival
NC[C@H]1O[C@H](O[C@H]2[C@H](O)[C@@H](O[C@H]3O[C@H](CO)[C@@H](O)[C@H](N)[C@H]3O)[C@H](N)C[C@@H]2N)[C@H](N)C[C@@H]1O	48.9%
C=CCc1cc(Cc2cnc(N)nc2N)cc(OC)c1O	29.8%
O=C(Nc1cccc(C2=NCCN2)c1)c1ccc(-c2ccc(C(=O)Nc3cccc(C4=NCCN4)c3)cc2)cc1	22.1%
COc1ccc(C2CNC(=O)C2)cc1OC1CCCC1 (centres undefined)	69.8%
C=CCN(C(=O)OCc1ccc([N+](=O)[O-])cc1)C1CCN(CC[C@](C)(CN(C)S(=O)(=O)c2ccccc2)c2ccccc2)CC1	35.5%
CCCCCCC1c2ccc(O)cc2Oc2cc(O)ccc21	25.2%
Nc1cccc(-c2nc(N)nc(NC3Cc4ccccc4C3)n2)c1	42.3%
C[C@H]1[C@@H](c2cccc(C(F)(F)F)c2)OC(=O)N1C(=O)NCc1cncc2ccccc12	40.6%
N#Cc1cc([N+](=O)[O-])ccc1Oc1ccccc1Cl	69%
FC(F)(F)Oc1ccc(Nc2ccc3cccc(Cl)c3n2)cc1	41.4%
CC(C)(C)NC(=O)[C@@H]1CN(Cc2cnc3occc3c2)CCN1C[C@@H](O)C[C@@H](Cc1ccccc1)C(=O)N[C@H]1c2ccccc2C[C@H]1O	58.1%
CCC(C)n1ncn(-c2ccc(N3CCN(c4ccc(OCC5COC(Cn6cncn6)(c6ccc(Cl)cc6Cl)O5)cc4)CC3)cc2)c1=O (centres undefined)	3.93% (active)
COc1cc(NS(=O)(=O)c2ccc(C)cc2)c2ncccc2c1	2.97% (active)
COc1ccc(C)cc1NC(=O)c1ccc(S(=O)(=O)N2CCCCC2)cc1	60%
CC1(C)CC(NC(=O)C(=O)Nc2ccc(Cl)cc2)CC(C)(C)N1	69.9%
Cc1cc(O)c2c(c1)C(=O)c1c(I)c(O)c(I)c(O)c1C2=O	47%
CCCCc1ccc(-c2cc(C(=O)O)cc(-c3ccc(Cl)cc3)n2)cc1	40.8%
O=C(c1ccc(F)cc1)N1CCN2C(=O)c3ccccc3C12c1ccccc1 (centres undefined)	64.9%
CC(Oc1ccc(Cl)cc1Cl)C(=O)NCc1ccc2c(c1)OCO2 (centres undefined)	31.2%
